Experimental findings from PubChem BioAssay (Tox21) are described below.

Unmarked numbers belong to inactive results. Records with an inconclusive call do not appear. Calls of active or inactive are those of the source. Unless noted, calls follow the shape of the dose curve; as a rule, active = well fitted curve in the direction sought with a large enough effect in the repeat runs; inconclusive = weak or mixed curves; inactive = no such curve, though single readings can be large; an effect the other way counts as inactive or inconclusive.

Experiment [1] can be described thus: qHTS assay for small molecule agonists of the p53 signaling pathway (AID 651631; calls by dose curve; also: nearly all actives have a fitted effect of over 15% in size; also: potency is read from the fitted curve at half-maximal effect). Summed up:
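HCT-116 p53RE-bla reporter line, 16 h compound treatment at 37 °C, then fluorescence after 2 h with B/G FRET substrate.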
Background: Quantitative high-throughput screening tests each substance at several concentrations.

Experiment [2] is described as follows: qHTS assay for small molecules that induce genotoxicity in human embryonic kidney cells expressing luciferase-tagged ATAD5 (AID 651632). Also: nearly all actives have a fitted effect of over 15% in size. Summed up: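 Luminescent reporter readout, HEK293T ATAD5-luc line: 16 hr drug exposure (37C, 5% CO2) followed by Amplite, 30 min RT.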
A short description of experiment [3]: qHTS assay for small molecule agonists of the p53 signaling pathway - cell viability (AID 651633; calls by dose curve;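 also: p53RE-bla HCT reporter cells with a stable beta-lactamase p53 reporter; series mostly up to about 83 µM; nearly all actives have a fitted effect of over 30% in size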). Summed up: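 p53RE-bla cells were treated with compound for 16 hours at 37 C. Cytotoxicity was then measured as CellTiter-Glo luminescence after 30 min at room temperature.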
A short description of experiment [4]: qHTS assay for small molecules that induce genotoxicity in human embryonic kidney cells expressing luciferase-tagged ATAD5 - cell viability (AID 651634; calls by dose curve; also: nearly all actives have a fitted effect of over 25% in size). A digest of the protocol: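 Viability read: CellTiter-Fluor fluorescence, 30 min at 37C. Cells: HEK293T, luciferase-tagged ATAD5. Exposure: 15.5 hr, 37C, 5% CO2, compound or DMSO vehicle.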
The nature of experiment [5]: qHTS assay for small molecule disruptors of the mitochondrial membrane potential - cell viability (AID 720634; calls by dose curve;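 also: human HepG2 liver cancer cells; series mostly up to about 83 µM; nearly all actives have a fitted effect of over 20% in size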). A digest of the protocol:
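HepG2, 1 hr compound, 37 C. ATP luminescence via CellTiter-Glo, 30 min RT, same well as m-MPI.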

The nature of experiment [6]: qHTS assay for small molecule disruptors of the mitochondrial membrane potential (AID 720635). A digest of the protocol:
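HepG2 cells exposed to compound 1 hr at 37C, then Mito-MPS dye 30 min. Ratio read of aggregate (540/590 nm) versus monomer (490/535 nm) fluorescence.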

The nature of experiment [7]: qHTS assay to test for compound auto fluorescence at 590 nm (red) in HepG2 cells (AID 720674). Summed up:
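Fluorescence at 590 nm emission following 540 nm excitation was recorded from HepG2 wells one hour after compound transfer, with DMSO-only wells as vehicle and Rose Bengal sodium equivalency as the scale.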

Experiment [8] can be described thus: qHTS assay to test for compound auto fluorescence at 535 nm (green) in HepG2 cells (AID 720675).
The nature of experiment [9]: qHTS assay to test for compound auto fluorescence at 590 nm (red) in HEK293 cells (AID 720679). Summed up:
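Intensity at 540nm excitation and 590nm emission is reported as Rose Bengal sodium-equivalent autofluorescence. Measurements followed overnight exposure (37C, 5% CO2) of HEK293 cells, 2,000 per well, to 23 nL compound.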

Experiment [10] in a line: qHTS assay to test for compound auto fluorescence at 535 nm (green) in HEK293 cells (AID 720680).
Experiment [11] is described as follows: qHTS assay to test for compound auto fluorescence at 460 nm (blue) in HEK293 cell free culture (AID 720681). A digest of the protocol: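 Compounds were added to cell-free DMEM with 10% FBS and fluorescence read directly. The blue channel used 405 nm excitation and 460 nm emission, with triamterene as the reference fluorophore.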
Experiment [12] can be described thus: qHTS assay to test for compound auto fluorescence at 535 nm (green) in HEK293 cell free culture (AID 720682). Summed up:
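Steps: dispense DMEM/10% FBS into empty wells; pin in compound or DMSO; measure fluorescence at 485/535 nm. Values are fluorescein equivalents.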

Experiment [13] is described as follows: qHTS assay to test for compound auto fluorescence at 590 nm (red) in HEK293 cell free culture (AID 720683). A digest of the protocol:
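Cell-free wells of DMEM with 10% FBS received compound, and intrinsic fluorescence was read at excitation/emission 540/590 nm. Values expressed as equivalence to Rose Bengal sodium.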

A short description of experiment [14]: qHTS assay to test for compound auto fluorescence at 460 nm (blue) in HepG2 cell free culture (AID 720685). A digest of the protocol:
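Compound (23 nL) or DMSO pinned into cell-free MEM with 10% FBS; blue fluorescence read at 405/460 nm excitation/emission, expressed as auto-fluorescence equivalency to triamterene.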

Experiment [15] can be described thus: qHTS assay to test for compound auto fluorescence at 535 nm (green) in HepG2 cell free culture (AID 720686).
Experiment [16] has as its target Glucocorticoid receptor (Homo sapiens) (UniProt P04150). The experiment can be described thus: qHTS assay to identify small molecule agonists of the glucocorticoid receptor (GR) signaling pathway (AID 720691; active = well fitted activation curve with a large enough effect in the signal ratio in the repeat runs, not every such curve was filed as active; the % refers to the signal ratio). A digest of the protocol: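 qHTS in GR-bla HeLa cells: 4 h settling at 37 C/5% CO2, 18 h compound incubation at 37 C, 2 h LiveBLAzer B/G FRET substrate at room temperature, fluorescence intensity measured.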

Experiment [17] can be described thus: qHTS assay to test for compound auto fluorescence at 460 nm (blue) in HEK293 cells (AID 720678). A digest of the protocol: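 HEK293, 2,000 cells/well, 10% dialyzed FBS; attach 4-5 hr 37C; pin compound or DMSO; o/n 37C/5% CO2; fluorescence 405/460 nm; triamterene-equivalent units.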
Experiment [18] in a line: qHTS assay to test for compound auto fluorescence at 590 nm (red) in HepG2 cell free culture (AID 720684). A digest of the protocol: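 Compound was pinned into wells holding MEM with 10% FBS and no cells, and red fluorescence was read at Ex/Em 540/590 nm. Signal is expressed as auto fluorescence equivalency relative to Rose Bengal sodium.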
The nature of experiment [19]: qHTS assay to test for compound auto fluorescence at 460 nm (blue) in HepG2 cells (AID 720687). Summed up: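 HepG2 cells in MEM with 10% FBS, attached overnight at 37 C, were exposed to compound or DMSO for 1 hr at 37 C, 5% CO2. Blue fluorescence was read at 405/460 nm, with triamterene as reference fluorophore.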
Experiment [20] has as its target Glucocorticoid receptor (Homo sapiens) (UniProt P04150). The experiment can be described thus: qHTS assay to identify small molecule antagonists of the glucocorticoid receptor (GR) signaling pathway (AID 720692; active = well fitted inhibition curve with a large enough effect in the signal ratio in the repeat runs, not every such curve was filed as active; the % refers to the signal ratio). A digest of the protocol: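 Inhibition of glucocorticoid signalling is measured in HeLa cells with a GRE-controlled beta-lactamase reporter; cells are co-treated with compound and 5 nM dexamethasone (final) for 18 h before FRET substrate readout.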
% is scaled to controls: 0 for no effect and ±100 for the full control effect.

Sequence of Glucocorticoid receptor (Homo sapiens) (P04150 whole entry, looked up): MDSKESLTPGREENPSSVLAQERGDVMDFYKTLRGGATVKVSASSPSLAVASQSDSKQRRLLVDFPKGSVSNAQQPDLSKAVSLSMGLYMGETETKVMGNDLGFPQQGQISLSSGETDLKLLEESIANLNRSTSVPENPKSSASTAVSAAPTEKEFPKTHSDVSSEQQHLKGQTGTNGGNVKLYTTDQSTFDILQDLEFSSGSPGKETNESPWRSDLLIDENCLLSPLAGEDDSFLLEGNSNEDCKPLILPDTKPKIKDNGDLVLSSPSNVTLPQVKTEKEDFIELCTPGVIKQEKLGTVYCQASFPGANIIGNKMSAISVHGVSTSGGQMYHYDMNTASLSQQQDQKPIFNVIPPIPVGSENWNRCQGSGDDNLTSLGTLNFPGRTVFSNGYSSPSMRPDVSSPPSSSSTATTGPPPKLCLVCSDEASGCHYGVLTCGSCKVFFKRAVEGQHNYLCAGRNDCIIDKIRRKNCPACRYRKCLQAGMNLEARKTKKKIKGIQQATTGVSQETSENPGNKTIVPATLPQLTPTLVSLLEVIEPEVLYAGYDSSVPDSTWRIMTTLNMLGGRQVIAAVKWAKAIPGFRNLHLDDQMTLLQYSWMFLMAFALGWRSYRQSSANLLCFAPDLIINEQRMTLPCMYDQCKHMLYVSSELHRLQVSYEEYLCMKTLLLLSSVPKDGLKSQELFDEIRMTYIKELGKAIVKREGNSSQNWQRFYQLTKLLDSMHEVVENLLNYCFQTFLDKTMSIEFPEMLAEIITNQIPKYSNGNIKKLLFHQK

On to `COc1ccccc1OC(=O)Oc1ccccc1OC`, for which the Potency entry in experiment [1], in experiment [2], in experiment [3], in experiment [4], in [5] and in experiment [6] was “inactive” in each case. Further, the Potency result in experiment [11], in experiment [14] and in [16] was “inactive” each time. In addition, the call in experiment [7], in experiment [8], in [9], in [10], in [12] and in experiment [13] was inactive. Moreover, in [15], the outcome was inactive.

As for `CCCC(=O)OCC`, the Potency entry in [1], in experiment [2], in experiment [3], in experiment [4], in experiment [5] and in [17] was “inactive” each time. Further, the Potency entry in experiment [11], in experiment [14], in [19], in [16] and in experiment [20] was “inactive” each time. The compound was classed as inactive in [7], in experiment [8], in experiment [9], in experiment [10], in [12] and in experiment [13]. The compound was called inactive in experiment [18] and in [15].

`Nc1nc(N)c(-c2ccccc2)s1`: the Potency result in experiment [1], in experiment [2], in [3], in [4], in [5] and in experiment [6] was “inactive” each time. Besides, the Potency result in experiment [11], in experiment [14], in experiment [19] and in experiment [16] was “inactive” in each case. Besides, the compound was called inactive in experiment [7], in [8], in [9], in experiment [10], in experiment [13] and in experiment [18]. In experiment [15], the call was inactive.

Regarding `CCCc1ccccc1`, the Potency entry in experiment [1], in [2], in [3], in [4], in experiment [5] and in [17] was “inactive” in each case. The Potency result in [11], in experiment [14], in experiment [19] and in experiment [16] was “inactive” in each case. Moreover, the call in experiment [7], in experiment [8], in experiment [9], in experiment [10], in experiment [12] and in [13] was inactive. In addition, the compound was classed as inactive in [18] and in [15].

As to `CC(C)CCCC(C)CCO` (stereo not given), the Potency result in [1], in experiment [2], in experiment [3], in experiment [4], in experiment [5] and in experiment [6] was “inactive” throughout. The Potency entry in [17], in experiment [11], in [14], in experiment [19] and in experiment [16] was “inactive” in each case. The compound was classed as inactive in [8], in experiment [9], in [10], in [12], in experiment [13] and in experiment [18]. The compound was called inactive in experiment [15].

As for `FC(F)(F)C(F)(F)C(F)(F)C(F)(F)C(F)(F)C(F)(F)CCI`, the Potency entry in experiment [1], in [2], in [3], in [4], in experiment [5] and in experiment [6] was “inactive” in each case. Also, the Potency result in [17] and in experiment [14] was “inactive” in each case. In addition, the outcome in experiment [8], in experiment [9], in experiment [10], in [12], in experiment [13] and in experiment [18] was inactive. The compound was called inactive in experiment [15].

For `CCCCCCCCN(C)C`, the Potency entry in experiment [1], in [2], in experiment [3], in experiment [4], in [5] and in experiment [6] was “inactive” in each case. Further, the Potency entry in [17], in experiment [11], in experiment [14], in experiment [19], in [16] and in experiment [20] was “inactive” each time. In addition, the call in experiment [8], in experiment [9], in experiment [10], in experiment [13], in experiment [18] and in experiment [15] was inactive.

Regarding `CC[C@]12CCCN3CCc4c(n(c5ccccc45)C(=O)C1)[C@@H]32`, the Potency in experiment [1] was 2540 nM (active). The Potency result in experiment [2], in [3], in experiment [4], in [5] and in experiment [6] was “inactive” each time. Further, the fluorescence, % of fluorescein control in [8] was 0.0406% [at 18.6 µM]; in experiment [15], -0.019% [at 18.6 µM]. In addition, the fluorescence, % of fluorescent control in experiment [9] was 0.0084% [at 18.6 µM]; in [11], -0.0431% [at 18.6 µM]; in experiment [13], -0.702% [at 18.6 µM]; in experiment [14], 0.043% [at 18.6 µM]. Also, in experiment [12], the activity change is 0.026% [at 18.6 µM]. Besides, in experiment [18], the fluorescence, % of Rose Bengal is 0.0021% [at 18.6 µM].
